# Results published in PubChem BioAssay AID1159580 (chemical genetic matrix, 2015).
# Several values for one entry are separate records, joined by “and”; a condition that tells them apart may be missing. Equal entries are not always repeated. Out of some 5,500 compounds screened, about 2,000 (36%) were called active. About 18% were inconclusive and are not listed. This is one part of the list. Values without a mark were called inactive. Rule as the data show it: active = normalized growth mostly below about 0.91 (no sharp cut-off); inconclusive = no clear call, values can overlap the other calls; inactive = mostly above about 0.92.
# Experiment: chemical genetic growth profiling, strain panel (AID 1159580);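 also: tested at 20 µM; growth read once vehicle control cultures reached saturation at 30 °C; 1 = growth at the plate median or of vehicle wells; lower values mean less growth of the strain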
# Conditions: S. cerevisiae deletion strains, growth OD
smiles,measurement,setting,value
C/C=C/CC(C)C(O)C1C(=O)NC(CC)C(=O)N(C)CC(=O)N(C)C(CC(C)C)C(=O)NC(C(C)C)C(=O)N(C)C(CC(C)C)C(=O)NC(C)C(=O)NC(C)C(=O)N(C)C(CC(C)C)C(=O)N(C)C(CC(C)C)C(=O)N(C)C(C(C)C)C(=O)N1C (stereo not given),normalized growth,"locus YAL013W, strain DEP1, active compounds read low",0.998
same,normalized growth,"locus YAL021C, strain ccr4, active compounds read low",1.02
same,normalized growth,"locus YAL026C, strain drs2, active compounds read low",1
same,normalized growth,"locus YAL030W, strain snc1, active compounds read low",1.02
same,normalized growth,"locus YAL040C, strain CLN3, active compounds read low",1.04
same,normalized growth,"locus YBL061C, strain skt5, active compounds read low",1.01
same,normalized growth,"locus YBR009C, strain hhf1, active compounds read low",1.01
same,normalized growth,"locus YBR021W, strain FUR4, active compounds read low",1.02
same,normalized growth,"locus YBR023C, strain chs3, active compounds read low",1.01
same,normalized growth,"locus YBR171W, strain sec66, active compounds read low",1.01
same,normalized growth,"locus YBR229C, strain ROT2, active compounds read low",0.972
same,normalized growth,"locus YBR231C, strain swc5, active compounds read low",1.02
same,normalized growth,"locus YBR279W, strain paf1, active compounds read low",1.02
same,normalized growth,"locus YCL011C, strain gbp2, active compounds read low",1.01
same,normalized growth,"locus YCL016C, strain dcc1, active compounds read low",0.996
same,normalized growth,"locus YCL029C, strain bik1, active compounds read low",1.01
same,normalized growth,"locus YCL061C, strain MRC1 (second series), active compounds read low",0.983
same,normalized growth,"locus YCL061C, strain MRC1, active compounds read low",1.02
same,normalized growth,"locus YCL069W, strain vba3, active compounds read low",1.02
same,normalized growth,"locus YCR088W, strain abp1, active compounds read low",1.02
same,normalized growth,"locus YDL005C, strain med2, active compounds read low",1.01
same,normalized growth,"locus YDL035C, strain GPR1, active compounds read low",0.979
same,normalized growth,"locus YDL040C, strain nat1, active compounds read low",1.01
same,normalized growth,"locus YDL074C, strain BRE1, active compounds read low",0.937
same,normalized growth,"locus YDL101C, strain DUN1, active compounds read low",0.988
same,normalized growth,"locus YDL134C, strain PPH21, active compounds read low",0.983
same,normalized growth,"locus YDL185W, strain tfp1, active compounds read low",0.358 (active)
same,normalized growth,"locus YDL192W, strain arf1, active compounds read low",1
same,normalized growth,"locus YDR001C, strain nth1, active compounds read low",1.01
same,normalized growth,"locus YDR069C, strain doa4, active compounds read low",1.03
same,normalized growth,"locus YDR101C, strain arx1, active compounds read low",1.02
same,normalized growth,"locus YDR137W, strain rgp1, active compounds read low",0.637 (active)
same,normalized growth,"locus YDR150W, strain NUM1, active compounds read low",0.996
same,normalized growth,"locus YDR159W, strain sac3, active compounds read low",0.993
same,normalized growth,"locus YDR162C, strain NBP2, active compounds read low",0.952
same,normalized growth,"locus YDR195W, strain ref2",1.01
same,normalized growth,"locus YDR297W, strain sur2, active compounds read low",1.02
same,normalized growth,"locus YDR318W, strain mcm21, active compounds read low",1.03
same,normalized growth,"locus YDR334W, strain swr1, active compounds read low",1.02
same,normalized growth,"locus YDR335W, strain msn5, active compounds read low",1.02
same,normalized growth,"locus YDR388W, active compounds read low",1.03
same,normalized growth,"locus YDR392W, strain spt3, active compounds read low",0.873
same,normalized growth,"locus YDR502C, strain sam2, active compounds read low",1.01
same,normalized growth,"locus YEL003W, strain gim4, active compounds read low",1.02
same,normalized growth,"locus YEL037C, strain rad23, active compounds read low",1.06
same,normalized growth,"locus YEL061C, strain CIN8 (second series), active compounds read low",1
same,normalized growth,"locus YEL061C, strain CIN8, active compounds read low",0.996
same,normalized growth,"locus YER002W, strain NOP16, active compounds read low",0.966
same,normalized growth,"locus YER015W, strain faa2, active compounds read low",1.02
same,normalized growth,"locus YER016W, strain bim1, active compounds read low",1.02
same,normalized growth,"locus YER110C, active compounds read low",1.02
same,normalized growth,"locus YER111C, strain swi4, active compounds read low",0.99
same,normalized growth,"locus YER155C, strain BEM2 (second series), active compounds read low",0.952
same,normalized growth,"locus YER155C, strain BEM2, active compounds read low",1.03
same,normalized growth,"locus YER167W, strain BCK2, active compounds read low",1.03
same,normalized growth,"locus YFR010W, strain ubp6, active compounds read low",1
same,normalized growth,"locus YGL078C, strain dbp3, active compounds read low",1.02
same,normalized growth,"locus YGL086W, strain mad1, active compounds read low",1.02
same,normalized growth,"locus YGL167C, strain pmr1, active compounds read low",1.03
same,normalized growth,"locus YGL173C, strain kem1, active compounds read low",1.02
same,normalized growth,"locus YGL227W, strain vid30, active compounds read low",1.02
same,normalized growth,"locus YGL240W, strain doc1, active compounds read low",0.978
same,normalized growth,"locus YGL248W, strain PDE1, active compounds read low",0.985
same,normalized growth,"locus YGL253W, strain hxk2, active compounds read low",1.02
same,normalized growth,"locus YGR078C, strain PAC10, active compounds read low",0.964 and 1.01
same,normalized growth,"locus YGR135W, strain pre9, active compounds read low",0.991
same,normalized growth,"locus YGR229C, strain SMI1, active compounds read low",0.937 and 1.01
same,normalized growth,"locus YGR252W, strain gcn5, active compounds read low",0.913
same,normalized growth,"locus YHR013C, strain ard1, active compounds read low",1.03
same,normalized growth,"locus YHR027C, strain rpn1, active compounds read low",1.03
same,normalized growth,"locus YHR030C, strain SLT2, active compounds read low",1.02 and 0.977
same,normalized growth,"locus YHR079C, strain IRE1 (second series), active compounds read low",1.03
same,normalized growth,"locus YHR079C, strain IRE1, active compounds read low",0.991
same,normalized growth,"locus YHR094C, strain hxt1, active compounds read low",1.02
same,normalized growth,"locus YHR129C, strain ARP1, active compounds read low",1.01
same,normalized growth,"locus YHR142W, strain chs7, active compounds read low",1.02
same,normalized growth,"locus YHR200W, strain rpn10, active compounds read low",1.02
same,normalized growth,"locus YIL066C, strain RNR3, active compounds read low",0.986
same,normalized growth,"locus YIL073C, strain SPO22, active compounds read low",1.02
same,normalized growth,"locus YIL125W, strain kgd1, active compounds read low",1
same,normalized growth,"locus YIR030C, strain dcg1, active compounds read low",1.02
same,normalized growth,"locus YJL092W, strain hpr5, active compounds read low",1.02
same,normalized growth,"locus YJL095W, strain BCK1 (second series), active compounds read low",1.03
same,normalized growth,"locus YJL095W, strain BCK1, active compounds read low",0.908 and 0.989
same,normalized growth,"locus YJL115W, strain asf1, active compounds read low",1.02
same,normalized growth,"locus YJL129C, strain trk1, active compounds read low",1.08
same,normalized growth,"locus YJL134W, strain LCB3, active compounds read low",1
same,normalized growth,"locus YJL154C, strain vps35, active compounds read low",1.01
same,normalized growth,"locus YJL164C, strain tpk1, active compounds read low",1.04
same,normalized growth,"locus YJL166W, strain qcr8, active compounds read low",1.02
same,normalized growth,"locus YJL168C, strain set2, active compounds read low",1.03
same,normalized growth,"locus YJL187C, strain SWE1 (second series), active compounds read low",0.968
same,normalized growth,"locus YJL187C, strain SWE1, active compounds read low",1.02
same,normalized growth,"locus YJR043C, strain POL32, active compounds read low",1
same,normalized growth,"locus YJR066W, strain TOR1, active compounds read low",0.959
